Broadly, the inhibition is the change of the read-out against control, counted positive when it falls.

Inhibition data for 88 molecules are collected here from PubChem BioAssay AID602438 (Sanford-Burnham Center for Chemical Genomics, 2012).

Hit rate of the full screen: of about 360,000 compounds, about 3,100 (0.86%) were called active.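 Rule for the calls: active = inhibition or corrected inhibition above about 18%, plus a signal ratio from 0.5 to 1.5 (limit read from the data, passing the limit was not always enough); inactive = the rest.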 The list comes from a sample in which actives are over-represented; it also holds similar structures and randomly drawn compounds.

The target of this experiment is Neuropilin-1 (Homo sapiens) (UniProt O14786). Kind of experiment: NRP-1/CendR peptide interaction modulators – biochemical, fluorescence polarization, uHTS, primary screen (AID 602438). Particulars: FAM-RPARPAR peptide binding to NRP-1, fluorescence polarization; at 25 µM; hits give high values. On the technique in general: Polarisation of emitted light reports the rotation of a fluorescent probe.
Neuropilin-1 (Homo sapiens), sequence (O14786 whole entry, looked up): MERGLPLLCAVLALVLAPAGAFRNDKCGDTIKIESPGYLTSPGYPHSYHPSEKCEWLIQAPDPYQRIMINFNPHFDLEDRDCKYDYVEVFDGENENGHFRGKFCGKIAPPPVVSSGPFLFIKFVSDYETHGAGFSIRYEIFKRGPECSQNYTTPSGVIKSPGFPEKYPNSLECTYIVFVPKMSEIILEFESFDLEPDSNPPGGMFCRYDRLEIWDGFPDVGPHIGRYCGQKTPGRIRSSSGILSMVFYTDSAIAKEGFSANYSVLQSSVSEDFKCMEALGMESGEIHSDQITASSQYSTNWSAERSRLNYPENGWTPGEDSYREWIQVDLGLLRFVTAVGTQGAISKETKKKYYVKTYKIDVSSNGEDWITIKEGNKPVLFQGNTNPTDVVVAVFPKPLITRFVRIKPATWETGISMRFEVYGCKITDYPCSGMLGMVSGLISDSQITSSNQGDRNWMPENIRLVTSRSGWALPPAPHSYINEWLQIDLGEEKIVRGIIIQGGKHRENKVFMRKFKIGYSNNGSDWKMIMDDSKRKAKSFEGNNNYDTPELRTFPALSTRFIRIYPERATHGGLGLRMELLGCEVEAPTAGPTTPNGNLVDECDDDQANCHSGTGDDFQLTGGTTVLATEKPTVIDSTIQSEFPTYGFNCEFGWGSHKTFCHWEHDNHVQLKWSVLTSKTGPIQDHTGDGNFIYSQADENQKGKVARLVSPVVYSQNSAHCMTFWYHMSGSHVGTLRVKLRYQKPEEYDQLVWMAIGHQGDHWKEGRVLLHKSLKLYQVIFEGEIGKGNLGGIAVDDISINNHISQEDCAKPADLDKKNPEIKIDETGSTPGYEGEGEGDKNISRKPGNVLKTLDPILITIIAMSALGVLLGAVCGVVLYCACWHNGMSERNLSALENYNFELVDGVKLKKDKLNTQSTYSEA
In the case of `CCCc1ccc(OCc2ccc(C(=O)N/N=C/c3cccc([N+](=O)[O-])c3)o2)c(OC)c1`, the inhibition was -4.8% (inactive).

With `COC(=O)Nc1nc2ccc(Sc3ccccc3)cc2[nH]1`, the inhibition was -0.3% (inactive).

Turning to `COc1cccc(C2/C(=C(/O)c3ccc(F)cc3)C(=O)C(=O)N2CCN(C)C)c1` (stereo not drawn), the inhibition is 4% (inactive).

For the molecule `O=C(O)C1CCCN1C1=NS(=O)(=O)c2ccccc21` (stereo not drawn), the inhibition is 9.6% (inactive).

Turning to `CC1C(=O)N(Cc2cn(CC3CCCCC3)nn2)CCS(=O)(=O)N1Cc1ccc(-c2cccc(N(C)C)c2)cc1` (stereo not drawn), the inhibition is -7% (inactive).

Take `C=C1C(=O)OC2C1CCC(C)=CCCC1(C)OC21` (stereo not drawn): the inhibition was -0.7% (inactive).

For `O=C(c1ccccc1)c1cccn1CC(=O)N1CCN(c2ccc(F)cc2)CC1`, the inhibition was -4.3% (inactive).

`O=C(C[n+]1cc(-c2ccc(Cl)c(Cl)c2)n2c1CCC2)c1cccs1`: the inhibition was -11.8% (inactive).

For the molecule `CCOc1ccc(/C(O)=C2/C(=O)C(=O)N(Cc3cccnc3)C2c2ccc(N(C)C)cc2)c(C)c1` (stereo not drawn), the inhibition is 6.1% (inactive).

Consider `Cc1cc(NS(=O)(=O)c2ccc(NC(=O)C(C)Oc3cccc(C)c3C)cc2)nc(C)n1` (stereo not drawn), for which the inhibition was -7.8% (inactive).

Regarding `Cc1cc(=O)[nH]c(SCc2ccc(Cl)cc2)n1`, the inhibition was 21.5% (inactive).

Regarding `CCCCCCCCCCOC(=O)C[N+](C)(C)CC1CCCCC1O` (stereo not drawn), the inhibition is 18.2% (inactive).

As to `Cn1c(=O)cc(OCCCC(=O)N2CCN(c3ccccn3)CC2)c2ccccc21`, the inhibition is -0.5% (inactive).

`CCOCc1nnc(NC(=O)CSc2ccc(C)cc2)s1`: the inhibition is -1% (inactive).

As to `Cc1cc(NC(=O)CSc2nc(=O)cc(N)n2-c2ccc(F)cc2)no1`, the inhibition was 8.7% (inactive).

With `O=c1nc(NO)ccn1C1CCCO1` (stereo not drawn), the inhibition was 7.6% (inactive).

In the case of `Cc1cc(=O)oc2c(C)c(OC(C)C(=O)NC3CCN(Cc4ccccc4)CC3)ccc12` (stereo not drawn), the inhibition was 12.6% (inactive).

On to `O=C(O)C(c1ccccc1)C1(O)CCCCC1` (stereo not drawn), for which the inhibition was -0.6% (inactive).

With `CC(OC(=O)c1cccc(S(=O)(=O)N2CCOCC2)c1)C(=O)NCC1CCCCC1` (stereo not drawn), the inhibition was 8.2% (inactive).

As for `Cc1ccc(OCCNC(=O)CCNS(=O)(=O)c2ccc(Br)cc2)cc1`, the inhibition is 4.5% (inactive).

With `C#CC(C)(C)NC(=O)c1cnc(-c2ccccc2)nc1-c1ccccc1`, the inhibition is -0.8% (inactive).

With `CCN(CC(=O)Nc1c(F)cccc1F)C(=O)c1cnc(C)cn1`, the inhibition is 3.1% (inactive).

Take `COc1ccccc1NC(=O)CCCc1c[nH]c2ccccc12`: the inhibition was 65.3% (active).

With `CCOC(=O)C1CCN(C(=O)c2ccccc2N(C)S(=O)(=O)c2ccccc2)CC1`, the inhibition was 7.6% (inactive).

As for `CCC(C)(C)NC(=O)c1cc([N+](=O)[O-])ccc1N1CCCCC1`, the inhibition is 8.9% (inactive).

On to `CN(C)C(=S)N=c1ssc(=S)n1Cc1ccco1`, for which the inhibition is -2.5% (inactive).

As to `COC(=O)c1cccc(NC(=O)CSc2nc(C)cc(=O)[nH]2)c1`, the inhibition is -10.7% (inactive).

Take `COc1ccc(NC(=O)c2oc3ccc(S(=O)(=O)N4CCOCC4)cc3c2C)cc1`: the inhibition was 13.1% (inactive).

In the case of `Cc1c(C(C)CCCO)oc(=O)c2c1Oc1c(C)c(C(C)C[C@@H](C)O)oc(=O)c1C2` (stereo partly drawn), the inhibition is 13.8% (inactive).

Take `CC(=O)c1c(N)n(C)c(=O)n(C)c1=O`: the inhibition was 5.8% (inactive).

Turning to `O=C(CN1C(=O)NC(Cc2c[nH]c3ccccc23)C1=O)Nc1ccccc1C(F)(F)F` (stereo not drawn), the inhibition was -6.7% (inactive).

As to `CC(NCc1ccccc1OC1CCCC1)c1ccccc1` (stereo not drawn), the inhibition was -0.1% (inactive).

`Cc1n[nH]c(=O)c2c(NC(=O)COC(=O)c3ncc(Cl)c(Cl)c3Cl)oc(C)c12`: the inhibition was 4.1% (inactive).

For the molecule `CCN(CCCCOC(=O)c1ccc(OC)c(OC)c1)C(C)Cc1ccc(OC)cc1` (stereo not drawn), the inhibition was -0.7% (inactive).

As for `CCOc1ncccc1C(=O)Nc1ccc(S(=O)(=O)Nc2nc(C)cc(C)n2)cc1`, the inhibition was -0.6% (inactive).

With `COc1ccc(S(=O)(=O)/N=C2\C=C(NS(=O)(=O)c3ccccc3)C(=O)c3ccccc32)cc1`, the inhibition was 41.6% (active).

With `CN1CCN(c2cc3c(cc2F)c(=O)c(C(=O)O)cn3CCF)CC1`, the inhibition is 11.3% (inactive).

As for `CC(=O)Nn1cc2c(=O)n(C)c(=O)n(C)c2c1`, the inhibition was -0.7% (inactive).

Regarding `O=C1OC[C@@H]2CCCN2C(=O)[C@H](CC(=O)N(CCO)Cc2ccccc2)C/C=C\CC[C@@H]1Cc1ccc(F)cc1`, the inhibition was 4.4% (inactive).

With `COc1ccc(OC)c(S(=O)(=O)Nc2ccccc2F)c1`, the inhibition was -3.6% (inactive).

Consider `Cc1cc(CNC(=O)C2CCC(=O)N(CCc3ccc(Cl)cc3)C2)no1` (stereo not drawn), for which the inhibition was 28.7% (active).

Take `C[C@@H]1ON(C)[C@H]2C[C@H]3c4cc(N5CCN(C)CC5)ccc4CCN3C(=O)[C@@H]12`: the inhibition was 4.7% (inactive).

Take `COc1cc2c(cc1OC)C(Nc1ccc(S(N)(=O)=O)cc1)=NC(C)(C)C2`: the inhibition is 26.3% (active).

Take `COc1cccc(NC(=O)N2CCC(NC(=O)C(Cc3cccc(C)c3)NC(C)=O)CC2)c1` (stereo not drawn): the inhibition was 9.8% (inactive).

For `CCc1oc(-c2ccc(OC)cc2)c(C(=O)OCCCCCO)c1C(C)OCCO` (stereo not drawn), the inhibition is 23% (active).

As to `S=c1[nH]nc(Nc2ccccc2)s1`, the inhibition is 0.6% (inactive).

For `COc1cc2c(cc1OC)C(C(C)C)=NC(C)(C)C2`, the inhibition was -1.6% (inactive).

`Cc1ccccc1CCN(CC(=O)NC1CCCCC1)C(=O)c1csnn1`: the inhibition is -9.2% (inactive).

In the case of `O=C(/C=N/O)Nc1ccccc1`, the inhibition was 3.7% (inactive).

As to `CCOC(=O)c1cccnc1NC(=O)c1ccncc1`, the inhibition was -9.5% (inactive).

Take `CCOc1ccc(NC(=O)CC(Cc2ccc(Cl)cc2)C(=O)O)cc1` (stereo not drawn): the inhibition was 1.1% (inactive).

As to `CCCCC1=CC2=CC(=O)C(C)(OC(=O)CC)C(=O)C2=CN1CCCOC(C)C` (stereo not drawn), the inhibition is 29.4% (active).

Regarding `COc1ccc(CC(=O)OC(C)C(=O)Nc2ccc(S(N)(=O)=O)cc2)cc1` (stereo not drawn), the inhibition was -4.6% (inactive).

For the molecule `COc1ccccc1NC(=S)N1CCC(NC(=O)C23CC4CC(CC(C4)C2)C3)CC1`, the inhibition was -1.5% (inactive).

For the molecule `N/C(=N\OC(=O)Cc1ccc([N+](=O)[O-])cc1)c1ccccn1`, the inhibition was -0.7% (inactive).

Turning to `Cc1cc2oc(=O)cc(-c3ccccc3)c2c(C)c1-c1ccc(OC(F)(F)F)cc1`, the inhibition is 0.8% (inactive).

Take `Cc1ccc(OCC(=O)N2CCN(C(=O)c3cccnc3)CC2)cc1`: the inhibition was 6.1% (inactive).

With `CC1(C(=O)NS(=O)(=O)c2ccccc2Cl)CCN1C(=O)c1cccc(F)c1` (stereo not drawn), the inhibition is 6.5% (inactive).

Regarding `O=C(COc1ccc(/C=N/NS(=O)(=O)c2ccccc2)cc1)NCCc1ccccc1`, the inhibition is 31.8% (active).

Take `CC(=O)C1=CCC(c2ccccc2)N(S(=O)(=O)c2ccc(C)cc2)C1` (stereo not drawn): the inhibition is -3.9% (inactive).

As to `CCOC(=O)CN1CC23C=CC(O2)C(C(=O)Nc2ccc(F)cc2)C3C1=O` (stereo not drawn), the inhibition was -3.4% (inactive).

Consider `Clc1ccc(Cc2nnc(-c3cccs3)o2)cc1`, for which the inhibition was -15.6% (inactive).

Consider `CCCCCn1nnnc1-c1nc2cc3ccccc3cc2[nH]c1=O`, for which the inhibition is 0% (inactive).

As for `CCN1C(=O)N[C@@H](c2ccccc2)[C@H](C(C)=O)[C@H]1C`, the inhibition is 7.8% (inactive).

With `CC(=O)OCc1cc(=O)n(C)c(=O)n1C`, the inhibition was 14.5% (inactive).

Take `Cc1cccc(OCC(=O)NC2CC(C)(C)NC(C)(C)C2)c1`: the inhibition was -1.1% (inactive).

For `COc1ccc2oc(N)c(C=O)c(=O)c2c1`, the inhibition was 13.3% (inactive).

Turning to `COc1cccc(-c2ccc3c(c2)N(Cc2ccccc2OC)C(=O)C(C)S3)c1` (stereo not drawn), the inhibition was 21.5% (active).

As for `CCOC(=O)C(C)n1cnc2scc(-c3ccc(C)c(C)c3)c2c1=O` (stereo not drawn), the inhibition is 9.9% (inactive).

In the case of `CCc1cc2c(=O)c(-c3ccon3)c(N)oc2cc1OC`, the inhibition was 36.1% (active).

In the case of `CN=C(c1ccccc1)c1c(C)cccc1C`, the inhibition was 1.9% (inactive).

Turning to `C=CCNC(=O)COc1coc(CN2CCN(Cc3ccccc3)CC2)cc1=O`, the inhibition is 2% (inactive).

`CC1C(C)N(C(=O)CCl)c2ccccc2N1C(=O)CCl` (stereo not drawn): the inhibition is 27.7% (active).

With `Cn1c(NN)nc2sc3c(c2c1=O)CCC3`, the inhibition was 17.4% (active).

Take `O=C(/C=C/c1cccs1)NCc1cccnc1`: the inhibition was -0.9% (inactive).

For `CCOC(=O)N1CCN(CC(=O)Nc2ccc(F)cc2)CC1`, the inhibition was -14.8% (inactive).

On to `CCc1cc2c(=O)c(-c3nc4ccccc4n3C)c(CCCC(=O)O)oc2cc1OC(=O)C(C)(C)C`, for which the inhibition was 3.6% (inactive).

As for `CCOC(=O)c1cc2n(c1N)-c1ccccc1C2=O`, the inhibition is 29.5% (active).

Turning to `Cc1scc(C(=O)NNC(=S)NCc2ccccc2)c1C`, the inhibition was 6.1% (inactive).

For `CCOC(=O)C1(C)CCCN(C(=O)c2cccc(Cl)c2)C1` (stereo not drawn), the inhibition was 20% (active).

`CCCc1nnc(NC(=O)CCC(=O)NC2CC2)s1`: the inhibition is -3.9% (inactive).

Regarding `CCOC(=O)N1CCN(C(=O)c2nn(-c3ccc(C)cc3)c(=O)c3c2c2ccccc2n3C)CC1`, the inhibition was 17.7% (active).

Regarding `Cc1cc(OCCOc2cccc3cccnc23)c(C)cc1Cl`, the inhibition is -14.2% (inactive).

`Cc1cccc(N2CCN(C(c3ccc(N(C)C)cc3)c3nnnn3C(C)(C)C)CC2)c1C` (stereo not drawn): the inhibition was -6.2% (inactive).

In the case of `CC(=O)NC(Cc1ccc(F)cc1)C(=O)O` (stereo not drawn), the inhibition was -13.6% (inactive).

For `O=C(CSc1nnc2n1CCCN2)c1ccccc1`, the inhibition was -7.7% (inactive).

As for `CN(C)c1ccc(Nc2c3c4c(cccc4n(C)c2=O)C(=O)c2ccccc2-3)cc1`, the inhibition was 28.9% (active).

As to `COc1ccc(OCC(=O)OCCN(C)C)cc1`, the inhibition is 1.6% (inactive).
